Measurements taken from PubChem BioAssay.
Activity calls are given as the source filed them.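 How the source made its calls, unless noted: active means z-score of at least 1.8 in each of two replicates, scored against plate mean and spread of sample wells; inactive means the rest.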

How the values were obtained:
[1] = survival rescue of mitochondrial mutant cells in low glucose, primary screen, MELAS cybrids, Rieske KO mouse fibroblasts, CellTiter-Glo (AID 1508586;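 active means mean z-score across replicates of 1.96 or higher in either the MELAS or the Rieske mutant cell line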;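 further: test concentration not given here; z relative to plate mean and SD of compound and empty wells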)
[2] = viability rescue of complex I mutant cybrids, primary screen, cell-based, galactose medium, ATP luminescence (AID 1645843); conditions: complex I mutant cybrid cells, 72 h, stronger effect = higher value;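 further: positive z means more ATP and so rescue of galactose-driven cybrid death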
[3] = MELAS cybrid survival, CellTiter-Glo 48 h, stronger effect = higher value
[4] = Rieske KO mouse fibroblast survival, CellTiter-Glo 72 h

Compound	z-score [1, 3]	z-score [1, 4]	z-score [2]
CC(=O)c1cccc(-c2cc3c(n(C)c2=O)CCN(C(=O)c2ccc4[nH]c5c(c4c2)CCCC5)C3)c1	-0.0854 (inactive)	-0.491	-1.45 (inactive)
O=C1N[C@@H](Cc2c[nH]c3ccccc23)C(=O)N2C[C@@H](NCc3ccccc3Cl)C[C@@H]12	-0.311 (inactive)	0.134	-0.945 (inactive)
Cc1csc(-c2cc(C(=O)N3CCC(N(C)C)C3)cc(S(=O)(=O)N3CCOCC3)c2)c1 (stereo not drawn)	-0.101 (inactive)	0.349	0.805 (inactive)
CC(C)N1CCN(C(=O)c2cc(-c3ccccc3)cc(S(=O)(=O)N3CCSCC3)c2)CC1	-0.246 (inactive)	-0.306	1.2 (inactive)
CC1=C(CCN2CCC3(CC2)C(=O)N(C(C)C)C(=O)N3C)C(C)(C)CCC1	-0.0598 (inactive)	-0.31	1.89 (inactive)
COc1ccc(CN2CC(OCc3cccnc3)CN(C(=O)C3=NN(C)C(=O)CC3)CC2=O)cc1 (stereo not drawn)	-0.43 (inactive)	-0.34	1.23 (inactive)
COc1cc(CN2CC(=O)N(CC3CCOCC3)CC(OCc3ccccn3)C2)cc2c1OCO2 (stereo not drawn)	-0.369	4.95	-1.33 (inactive)
COc1ccc(CCNC2CCc3c(c(C(=O)N(C)C)nn3CC3CCCCC3)C2)cc1 (stereo not drawn)	-0.342 (inactive)	0.349	-1.19 (inactive)
Cc1cc(-c2cc3c(n(C)c2=O)CCN(Cc2ccc(Sc4nncn4C)o2)C3)ccc1F	-0.56 (inactive)	-0.369	0.445 (inactive)
CCN1C(=O)N(CC(N)=O)C(=O)C12CCN(CC(C)Cc1ccc3c(c1)OCO3)CC2 (stereo not drawn)	0.0615 (inactive)	-0.343	1.17 (inactive)
CCn1nc(C(=O)N(C)Cc2ccco2)c2c1CCC(N(C)Cc1ccon1)C2 (stereo not drawn)	-0.655 (inactive)	-0.252	-1.03 (inactive)
CCC(C)C(=O)Nc1c(C(=O)OC)n(CC2CCCO2)c2ncc(NC3CCSC3)cc12 (stereo not drawn)	-0.0694 (inactive)	1.01	-0.775 (inactive)
COc1ccc(CN2C[C@H](C(=O)Nc3ccc4c(c3)CCC4)C[C@H](C(=O)N3CCCCC3)C2)cc1OC	0.5 (inactive)	0.0365	-1.66 (inactive)
CN1C(=O)N(CCCc2ccncc2)C(=O)C12CCN(C1CCSCC1)CC2	-0.208 (inactive)	-0.033	1.08 (inactive)
NCCCC[C@@H]1NC(=O)[C@@H]2C[C@H](NC(=O)c3sccc3Cl)CN2C1=O	-0.4 (inactive)	-0.67	-0.915 (inactive)
O=c1c(-c2ccccc2Cl)cc2c(n1Cc1ccncc1)CCN(Cc1ccnc3ccccc13)C2	-0.09 (inactive)	-0.0903	0.915 (inactive)
COc1cccc(-c2cc3c(n(Cc4ccccn4)c2=O)CCN(C(=O)c2csc(C)n2)C3)c1	-0.876	3.95	-0.495 (inactive)
CC(C)CNC(=O)[C@@H]1C[C@H](CN2CCOCC2)CN(Cc2ccncc2)C1	-0.456 (inactive)	-0.738	-0.6 (inactive)
CC(C)OCCNC1CCc2c(c(C(=O)N(C)Cc3ccccc3)nn2C)C1 (stereo not drawn)	0.055 (inactive)	-0.804	0.48 (inactive)
Cc1onc(-c2ccccc2)c1C(=O)N1CC(=O)N(Cc2ccccc2)CC(OCC2CC2)C1 (stereo not drawn)	0.442 (inactive)	-0.273	-1.6 (inactive)
C=CCn1nc(C(=O)N2CCCCCC2)c2c1CCC(NCc1cc(-c3ccccc3)on1)C2 (stereo not drawn)	-0.0315 (inactive)	0.236	-1.62 (inactive)
Cc1cc(-c2cc3c(n(Cc4cccnc4)c2=O)CCN(C(=O)C2Cc4ccccc4O2)C3)ccc1F (stereo not drawn)	-0.406 (inactive)	1.95	-0.785 (inactive)
CC(C)NS(=O)(=O)c1cc(NCc2cnn(C)c2)cc(C(=O)NCc2cn3ccccc3n2)c1	-0.615 (inactive)	-0.511	1.27 (inactive)
COC(=O)c1c(NC(=O)CCc2ccccc2)c2cc(NC(C)C(C)(C)O)cnc2n1C (stereo not drawn)	-1.19 (inactive)	-0.398	-0.305 (inactive)

Compound	z-score [1, 3]	z-score [1, 4]	z-score [2]
Cc1csc(-c2cc(C(=O)NCCCN3CCOCC3)cc(S(=O)(=O)N3CCOCC3)c2)c1	-0.167 (inactive)	0.151	2.09 (inactive)
O=C(NCCN1CCOCC1)c1cc(-c2ccccc2)cc(S(=O)(=O)N2CCSCC2)c1	-0.0926 (inactive)	-0.421	1.53 (inactive)
Cc1csc(SCC(=O)N2CCc3c(cc(-c4csc5ccccc45)c(=O)n3C)C2)n1	-0.151 (inactive)	0.398	1.5 (inactive)
Cc1ccc(C(=O)N[C@H]2C[C@H]3C(=O)N[C@@H](Cc4ccc(O)cc4)C(=O)N3C2)cc1F	-0.462 (inactive)	-0.468	0.075 (inactive)
COC(=O)c1c(NC(=O)c2ccco2)c2cc(NC3CCOCC3)cnc2n1C	-0.622 (inactive)	-0.251	0.7 (inactive)
Cc1ccc(N2CCN(C3CCc4c(c(C(=O)N5CCSCC5)nn4C)C3)CC2)c(C)c1 (stereo not drawn)	-0.0351 (inactive)	-0.612	0.195 (inactive)
COc1ccc(CN2C(=O)N(C)C3(CCN(Cc4cccn4-c4ccccn4)CC3)C2=O)cc1	-0.452 (inactive)	-0.368	0.16 (inactive)
Cc1ccc(CNC(=O)c2nn(C)c3c2CC(NC2CCN(Cc4ccccc4)CC2)CC3)o1 (stereo not drawn)	0.347 (inactive)	0.979	-1.23 (inactive)
COC(=O)c1c(NC(=O)C2CCC2)c2cc(NC3CCSCC3)cnc2n1CCc1ccccn1	-0.0865 (inactive)	-0.308	1.1 (inactive)
O=C(NCCn1ccnc1)c1cc(NCC2CC2)cc(S(=O)(=O)N2CCCC2)c1	-0.151 (inactive)	0.62	1.69 (inactive)
CN(Cc1nc(-c2ccccc2)cs1)C1CCc2c(c(C(=O)N3CCSCC3)nn2C)C1 (stereo not drawn)	0.0592 (inactive)	0.0851	0.7 (inactive)
CC[C@@H]1NC(=O)[C@H]2CN(C(=O)Oc3cccc4ccccc34)CCN2C1=O	0.408 (inactive)	0.404	-1.61 (inactive)
CC(C)[C@@H]1NC(=O)[C@@H]2C[C@H](NC(=O)c3cccc(Cl)c3)CN2C1=O	9 (active)	-0.848	-0.675 (inactive)
O=c1c(/C=C/c2ccccc2)cc2c(n1Cc1ccccn1)CCN(C1CCOCC1)C2	-0.0238 (inactive)	0.293	0.925 (inactive)
O=C(Cn1cnnn1)N1CC(=O)N(C2CCCCC2)CC(OCc2ccccc2)C1 (stereo not drawn)	-0.326 (inactive)	0.527	0.21 (inactive)
CN1CCN(S(=O)(=O)c2cc(C(=O)NCCc3ccccn3)cc(-c3ccccc3)c2)CC1	-0.308 (inactive)	-0.279	-0.695 (inactive)
Cc1cc(-c2cc3c(n(Cc4cccnc4)c2=O)CCN(C(=O)c2n[nH]c4c2CCC4)C3)ccc1F	-0.505	4.42	-1.53 (inactive)
CC(C)C[C@H]1C(=O)N2CCN(Cc3cccc4ncccc34)C[C@@H]2C(=O)N1C	-0.521 (inactive)	-0.107	-0.23 (inactive)
CNS(=O)(=O)c1cc(NCc2cc3ccccc3s2)cc(C(=O)Nc2ccc(OC)cc2)c1	0.562 (inactive)	0.602	2.26 (inactive)
COc1ccc(C[C@@H]2NC(=O)[C@H]3CN(C(=O)Oc4ccc(Cl)cc4)CCN3C2=O)cc1	-0.205 (inactive)	0.551	-1.58 (inactive)
Cc1ccc(-c2cc(C(=O)N3CCSCC3)cc(S(=O)(=O)N3CCOCC3)c2)s1	-0.321 (inactive)	-0.0192	0.905 (inactive)
COCCCN1C(=O)N(Cc2ccccc2)C(=O)C12CCN(Cc1ccc(-c3ccco3)cc1)CC2	0.678 (inactive)	0.032	-1.64 (inactive)
CCCc1c(C(=O)N[C@H]2C[C@H]3C(=O)N[C@H](Cc4ccc(O)cc4)C(=O)N3C2)cnn1-c1ccccc1	-0.275 (inactive)	-0.357	-1.02 (inactive)
CCCCNC(=O)[C@@H]1C[C@H](CN2CCOCC2)CN(CCc2ccccc2)C1	1.78 (inactive)	-0.178	-0.965 (inactive)

Compound	z-score [1, 3]	z-score [1, 4]	z-score [2]
CN1CCCC1CCNC(=O)[C@H]1CNC[C@@H](COc2cccc(F)c2)C1 (stereo partly drawn)	-0.0942 (inactive)	0.269	1.83 (inactive)
CN(Cc1cscn1)C(=O)c1nn(CC2CC2)c2c1CN(C(=O)Cn1cnc3ccccc31)CC2	0.533 (inactive)	-0.0924	-0.19 (inactive)
CN1CCCC1CCNC(=O)c1cc(-c2ccccc2)cc(S(=O)(=O)N2CCSCC2)c1 (stereo not drawn)	-0.508 (inactive)	-0.0913	0.505 (inactive)
Cc1ccc2c(-c3cc4c(n(CC5CC5)c3=O)CCN(C(=O)c3ccc5c(c3)OCO5)C4)cccc2n1	2.47 (active)	3.71	-0.54 (inactive)
COCCCNC(=O)c1nn(C)c2c1CN(C(=O)Cc1c(C)[nH]c3c(F)cccc13)CC2	-0.326 (inactive)	-0.829	0.99 (inactive)
CC(C)/C=C/CNc1cc(C(=O)NCc2cn3ccccc3n2)cc(S(=O)(=O)NC(C)C)c1	1.64 (inactive)	-0.726	-1.65 (inactive)
CCC(CC)CNc1cc(C(=O)NCCN(C)C)cc(S(=O)(=O)Nc2ccc(OC)cc2)c1	-0.364 (inactive)	0.972	-1.11 (inactive)
O=C1N[C@H](Cc2ccc(O)cc2)C(=O)N2CCN(C(=O)c3cccc4ccccc34)C[C@H]12	0.285 (inactive)	-0.378	-0.195 (inactive)
Cc1ccc(-c2cc(C(=O)NCC3CC3)cc(S(=O)(=O)N3CCOCC3)c2)s1	-0.142 (inactive)	0.0847	0.15 (inactive)
CCc1nc(Cn2c3c(cc(-c4ccccc4C)c2=O)CN(Cc2ccc(O)c(Cl)c2)CC3)no1	-0.286 (inactive)	-0.271	0.44 (inactive)
COC1CN(Cc2cn(C)c3ccccc23)CC(=O)N(Cc2ccccc2)C1 (stereo not drawn)	-0.128 (inactive)	-0.0158	0.47 (inactive)
CC(C)NS(=O)(=O)c1cc(NC2CCCCC2)cc(C(=O)NC2Cc3ccccc3C2)c1	-0.22 (inactive)	-0.431	-0.045 (inactive)
Cc1ccc(C(C)CCN2CCC3(CC2)C(=O)N(C(C)C)C(=O)N3CCC(C)C)o1 (stereo not drawn)	-0.199 (inactive)	-0.496	0.91 (inactive)
COc1ccc(/C=C/CN2CCc3c(cc(-c4cccc(-n5nc(C)cc5C)c4)c(=O)n3C)C2)cc1	-0.672 (inactive)	-0.157	-0.63 (inactive)
Cc1ccnn1CCC(=O)N1CCc2c(cc(Cc3ccccc3F)c(=O)n2Cc2cccnc2)C1	-0.36 (inactive)	-0.461	0.325 (inactive)
C=CCn1nc(C(=O)N2CCSCC2)c2c1CCC(NCCCSC)C2 (stereo not drawn)	-0.0452 (inactive)	-0.019	0.93 (inactive)
Cn1c2c(cc(-c3ccc(OC(F)(F)F)cc3)c1=O)CN(C(=O)C1CC(=O)c3ccccc31)CC2 (stereo not drawn)	0.0877 (inactive)	0.643	0.305 (inactive)
C[C@@H](OCc1ccccc1)[C@@H]1NC(=O)[C@H]2CN(C(=O)Oc3ccccc3)CCN2C1=O	-0.153 (inactive)	-0.114	-1.46 (inactive)
CCc1cc(C(=O)N2CCc3c(c(C(=O)N4CCN(c5ccccc5)CC4)nn3CC)C2)n(C)n1	-0.699 (inactive)	-0.0183	0.405 (inactive)
COC(=O)c1c(NC(=O)c2ccoc2)c2cc(NC(C)CSC)cnc2n1Cc1ccccc1 (stereo not drawn)	-1.27 (inactive)	0.841	-1.28 (inactive)
CC(C)C[C@H]1C(=O)N2CCN(Cc3cnn(-c4ccccc4)c3)C[C@@H]2C(=O)N1C	0.221 (inactive)	-0.165	-0.345 (inactive)
COC(=O)c1c(NC(=O)C2CCOC2)c2cc(NC(C)CO)cnc2n1CCCc1ccccc1 (stereo not drawn)	-1.11 (inactive)	1.02	-0.185 (inactive)
O=C([C@@H]1C[C@H](CN2CCOCC2)CN(Cc2ccc3ccccc3c2)C1)N1CCCC1	1.59 (inactive)	-0.119	-0.585 (inactive)
